Results filed as inconclusive are left out. Where a call stands in place of a potency, no number is given. Unmarked numbers belong to inactive results. Active and inactive are the calls of the source. Calls come from the whole dose curve; as a rule, active = well fitted curve in the direction sought with a large enough effect; inconclusive = small, poorly fitted or top-dose-only effect, or another doubt; inactive = no such curve, though single readings can be large; an effect the other way counts as inactive or inconclusive. Where a SMILES comes first, the peptide text is derived from it.
What was measured:
[1] = qHTS of pediatric cancer cell lines to identify multiple opportunities for drug repurposing: Primary screen for SK-N-MC cells (AID 1347093); note: potency is the fitted concentration of half-maximal effect
Method in brief: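 Metabolically active cells were quantified by ATP-dependent luminescence (CellTiter-Glo, 15 min at room temperature) following 48 h treatment. Cells had been plated at 500-1,000 per well and settled for 5 h beforehand.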

[2] = qHTS of pediatric cancer cell lines to identify multiple opportunities for drug repurposing: Primary screen for BT-37 cells (AID 1347094); note: series mostly up to about 57 µM
Method in brief: (§1)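 CRCs from 8- or 11-point titrations (lowest final 0.59 nM NPC, 0.78 nM MIPE). Cell viability: CellTiter-Glo after 48 h incubation, 15 min room-temperature development, luminescence imaging.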

[3] = qHTS of pediatric cancer cell lines to identify multiple opportunities for drug repurposing: Primary screen for NB-EBc1 cells (AID 1347095)
Method in brief: as §1

[4] = qHTS of pediatric cancer cell lines to identify multiple opportunities for drug repurposing: Primary screen for U-2 OS cells (AID 1347096); note: nearly all actives have a fitted effect of over 50% in size
Method in brief: (§2)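 Cells (500-1,000/well) in growth media were settled 5 h at 37 degrees C, then given compounds for 48 h. Viability was read as CellTiter-Glo luminescence. Primary runs used MIPE at 11 points (0.78 nM-46 µM) and NPC at 8 points (0.59 nM-46 µM); follow-ups used 11 points.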

[5] = qHTS of pediatric cancer cell lines to identify multiple opportunities for drug repurposing: Primary screen for Saos-2 cells (AID 1347097); note: nearly all actives have a fitted effect of over 40% in size; note: potency is the fitted concentration of half-maximal effect
Method in brief: as §1

[6] = qHTS of pediatric cancer cell lines to identify multiple opportunities for drug repurposing: Primary screen for SK-N-SH cells (AID 1347098); note: nearly all actives have a fitted effect of over 65% in size; note: potency is the fitted concentration of half-maximal effect
Method in brief: (§3)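 Cells (500-1,000/well) rested 5 h, then received compounds for 48 h; metabolically active cells were measured by CellTiter-Glo luminescence. Final concentrations spanned up to 46 µM (MIPE, 11-point) or 0.59 nM-46 µM (NPC, 8-point) in primary screens, 11-point in follow-ups.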

[7] = qHTS of pediatric cancer cell lines to identify multiple opportunities for drug repurposing: Primary screen for NB1643 cells (AID 1347099); note: nearly all actives have a fitted effect of over 50% in size
Method in brief: as §1

[8] = qHTS of pediatric cancer cell lines to identify multiple opportunities for drug repurposing: Primary screen for BT-12 cells (AID 1347101); note: nearly all actives have a fitted effect of over 25% in size
Method in brief: as §3

[9] = qHTS of pediatric cancer cell lines to identify multiple opportunities for drug repurposing: Primary screen for Rh18 cells (AID 1347102); note: nearly all actives have a fitted effect of over 65% in size
Method in brief: as §2

[10] = qHTS of pediatric cancer cell lines to identify multiple opportunities for drug repurposing: Primary screen for LAN-5 cells (AID 1347100)
Method in brief: as §2

C[C@H](CN1CCCC1)C(=O)c1ccc(C(F)(F)F)cc1
Potency [1]: inactive
Potency [2]: inactive
Potency [3]: inactive
Potency [4]: inactive
Potency [5]: inactive
Potency [6]: inactive
Potency [7]: inactive
Potency [8]: inactive
Potency [9]: inactive

CCOC(=O)NNc1ccc(N(CC)CC(C)O)nn1 (stereo unspecified)
Potency [1]: inactive
Potency [2]: inactive
Potency [3]: inactive
Potency [4]: inactive
Potency [5]: inactive
Potency [6]: inactive
Potency [7]: inactive
Potency [8]: inactive
Potency [9]: inactive

CCCC(=O)Nc1ccc(O)c(C(C)=O)c1
Potency [1]: inactive
Potency [2]: inactive
Potency [3]: inactive
Potency [4]: inactive
Potency [5]: inactive
Potency [6]: inactive
Potency [7]: inactive
Potency [10]: inactive
Potency [9]: inactive

O=C1CC[C@H](C(=O)N2CCCCC2)N1
Potency [1]: inactive
Potency [2]: inactive
Potency [3]: inactive
Potency [4]: inactive
Potency [5]: inactive
Potency [6]: inactive
Potency [7]: inactive
Potency [10]: inactive
Potency [9]: inactive

CN(C)CCN1CCN(c2cccc(Cl)c2)C1=O
Potency [1]: inactive
Potency [2]: inactive
Potency [3]: inactive
Potency [4]: inactive
Potency [5]: inactive
Potency [6]: inactive
Potency [10]: inactive
Potency [8]: inactive
Potency [9]: inactive

CC(=O)N[C@@H](CO)C(=O)N[C@@H](CC(=O)O)C(=O)N[C@@H](CCCCN)C(=O)N1CCC[C@H]1C(=O)O (Ac-SDKP-OH)
Potency [1]: inactive
Potency [2]: inactive
Potency [3]: inactive
Potency [4]: inactive
Potency [5]: inactive
Potency [6]: inactive
Potency [7]: inactive
Potency [8]: inactive
Potency [9]: inactive

Nc1nc2ccccc2n1Cc1ccc(F)cc1
Potency [1]: inactive
Potency [2]: inactive
Potency [3]: inactive
Potency [4]: inactive
Potency [5]: inactive
Potency [6]: inactive
Potency [7]: inactive
Potency [9]: inactive

CC(C)OP(=O)(CP(=O)(OC(C)C)OC(C)C)OC(C)C
Potency [1]: inactive
Potency [2]: inactive
Potency [3]: inactive
Potency [4]: inactive
Potency [5]: inactive
Potency [6]: inactive
Potency [10]: inactive
Potency [8]: inactive
Potency [9]: inactive

Clc1ccc2c(c1)Nc1ccccc1S2
Potency [1]: inactive
Potency [2]: inactive
Potency [3]: inactive
Potency [4]: inactive
Potency [5]: inactive
Potency [6]: inactive
Potency [7]: inactive
Potency [10]: inactive
Potency [9]: inactive

CC1CC(=O)NN=C1c1ccc(NCC(C)(C)NCC(O)COc2cc(Cl)ccc2C#N)cc1 (stereo unspecified)
Potency [1]: inactive
Potency [2]: inactive
Potency [3]: inactive
Potency [4]: inactive
Potency [5]: inactive
Potency [6]: inactive
Potency [7]: inactive
Potency [10]: inactive
Potency [9]: inactive

CC(C)(Oc1ccc(Cl)cc1)C(=O)OCCCOC(=O)C(C)(C)Oc1ccc(Cl)cc1
Potency [1]: inactive
Potency [2]: inactive
Potency [3]: inactive
Potency [4]: inactive
Potency [5]: inactive
Potency [6]: inactive
Potency [7]: inactive
Potency [8]: inactive
Potency [9]: inactive

COc1cc(C(=O)NC2CCCNC2)cc(OC)c1OC (stereo unspecified)
Potency [1]: inactive
Potency [2]: inactive
Potency [3]: inactive
Potency [4]: inactive
Potency [5]: inactive
Potency [6]: inactive
Potency [7]: inactive
Potency [9]: inactive

C[C@H]1NCc2cc(-c3ccc4c(=O)c(C(=O)O)cn(C5CC5)c4c3OC(F)F)ccc21
Potency [1]: inactive
Potency [2]: inactive
Potency [3]: inactive
Potency [4]: inactive
Potency [5]: inactive
Potency [6]: inactive
Potency [7]: inactive
Potency [8]: inactive
Potency [9]: inactive

Nc1c(NC/C=C\COc2cc(CN3CCCCC3)ccn2)c(=O)c1=O
Potency [1]: inactive
Potency [2]: inactive
Potency [3]: inactive
Potency [4]: inactive
Potency [5]: inactive
Potency [6]: inactive
Potency [7]: inactive
Potency [10]: inactive
Potency [9]: inactive

C#CC(C)(CC)OC(=O)c1ccccc1C(=O)O (stereo unspecified)
Potency [1]: inactive
Potency [2]: inactive
Potency [3]: inactive
Potency [4]: inactive
Potency [5]: inactive
Potency [6]: inactive
Potency [7]: inactive
Potency [8]: inactive
Potency [9]: inactive

CC1(C)OC(=O)Nc2ccc(Br)cc21
Potency [1]: inactive
Potency [2]: inactive
Potency [3]: inactive
Potency [4]: inactive
Potency [5]: inactive
Potency [6]: inactive
Potency [7]: inactive
Potency [10]: inactive
Potency [9]: inactive

O=C1NC(c2ccccc2)(c2ccccc2)C(=O)N1COP(=O)(O)O
Potency [1]: inactive
Potency [2]: inactive
Potency [3]: inactive
Potency [4]: inactive
Potency [5]: inactive
Potency [6]: inactive
Potency [7]: inactive
Potency [10]: inactive
Potency [9]: inactive

O=C(O)Cn1c(=O)n(Cc2ccc(Br)cc2F)c(=O)c2ccc(Cl)cc21
Potency [1]: inactive
Potency [2]: inactive
Potency [3]: inactive
Potency [4]: inactive
Potency [5]: inactive
Potency [6]: inactive
Potency [7]: inactive
Potency [8]: inactive
Potency [9]: inactive

Cc1nc2n(c(=O)c1CCN1CCC(C(=O)c3ccc(F)cc3)CC1)CCS2
Potency [1]: inactive
Potency [2]: inactive
Potency [3]: inactive
Potency [4]: inactive
Potency [5]: inactive
Potency [6]: inactive
Potency [10]: inactive

O=C1CC2(CCCC2)CC(=O)N1
Potency [1]: inactive
Potency [2]: inactive
Potency [3]: inactive
Potency [4]: inactive
Potency [5]: inactive
Potency [6]: inactive
Potency [7]: inactive
Potency [8]: inactive
Potency [9]: inactive

O=C(O)c1ccccc1Nc1cc(Cl)ccc1C(=O)O
Potency [1]: 8.2 µM (active)
Potency [2]: inactive
Potency [3]: inactive
Potency [4]: inactive
Potency [5]: 9.2 µM (active)
Potency [6]: 11.9 µM (active)
Potency [10]: inactive
Potency [8]: inactive
Potency [9]: inactive

CC(C)NC(=O)c1ccc(C=O)cc1
Potency [1]: inactive
Potency [2]: inactive
Potency [3]: inactive
Potency [4]: inactive
Potency [5]: inactive
Potency [6]: inactive
Potency [10]: inactive
Potency [8]: inactive

CN1CC(=O)N2[C@H](c3ccc4c(c3)OCO4)c3[nH]c4ccccc4c3C[C@@H]2C1=O
Potency [1]: inactive
Potency [2]: inactive
Potency [3]: inactive
Potency [4]: inactive
Potency [5]: inactive
Potency [6]: inactive
Potency [7]: inactive
Potency [8]: inactive
Potency [9]: inactive

Cc1ccc(C(C)OC(=O)C2(C)CCC(C(=O)O)C2(C)C)cc1 (stereo unspecified)
Potency [1]: inactive
Potency [2]: inactive
Potency [3]: inactive
Potency [4]: inactive
Potency [5]: inactive
Potency [6]: inactive
Potency [7]: inactive
Potency [10]: inactive
Potency [9]: inactive
